Experimental data from the supplement of paper PMC10646978.
± gives the standard deviation.

Columns and labels:
Details in all cases: modulator concentration 10 µM
[1] = system: RAW-Dual (murine macrophage reporter line); assay: NF-kB reporter (SEAP) activity fold change vs agonist alone; higher = enhanced NF-kB activity
Method in brief: (§1)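 RAW-Dual murine macrophage reporter cells were seeded at 50 000 per well in 384-well plates and pre-incubated 1 hour at 37 °C with compound pin-transferred to 10 μM final. After 1 hour, a PRR agonist was added and cells incubated overnight. Supernatant NF-κB (SEAP, QUANTI-Blue, 620 nm absorbance) and IRF (Lucia luciferase, QUANTI-Luc, luminescence) signals were divided by the mean agonist-only control on the same plate to give fold change. Two replicate plates were averaged, with errors by propagation.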

[2] = system: RAW-Dual (murine macrophage reporter line); assay: IRF reporter (Lucia luciferase) activity fold change vs agonist alone; higher = enhanced IRF activity
Method in brief: as §1

[3] = system: RAW-Dual (murine macrophage reporter line); assay: viability score (confluency relative to resting cells, overnight) (fraction); higher = more viable, active = viable (0.7 or more)
Method in brief: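 Overnight exposure to 10 μM final compound was carried out on RAW-Dual macrophages in 384-well plates. IncuCyte software generated two confluency masks over all wells imaged with IncuCyte. The viability score gives confluency in relation to resting cells. A compound met the cutoff if each mask exceeded 70% of resting cells.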

[4] = agonist: CpG ODN 1826 0.5 ug/mL

| Compound | NF-kB reporter [1, 4] | NF-kB reporter ([1]; agonist: LPS 0.1 ug/mL) | NF-kB reporter ([1]; agonist: MPLA […]) | IRF reporter ([2]; agonist: 3'3'-cGAMP 10 ug/mL) | IRF reporter ([2]; agonist: LPS 0.1 ug/mL) | IRF reporter ([2]; agonist: MPLA […]) | viability score [3] |
| --- | --- | --- | --- | --- | --- | --- | --- |
| O=C(NCCCn1ccc2cccnc21)c1ccccc1C(F)(F)F | 0.946 ± 0.091 | 1.1 ± 0.092 | 1.03 ± 0.18 | 1.06 ± 0.056 | 1.16 ± 0.1 | 1.45 ± 0.15 | 0.978 (active) |
| CCn1cc(C(=O)O)c(=O)c2cc(F)c(N3CCN(C)CC3)cc21.CS(=O)(=O)O.O.O | 0.788 ± 0.11 | 1.13 ± 0.13 | 0.897 ± 0.05 | 0.863 ± 0.026 | 1.37 ± 0.12 | 1.07 ± 0.16 | 0.991 (active) |
| CN(C/C=C/C#CC(C)(C)C)Cc1cccc2ccccc12.Cl | 1.15 ± 0.054 | 0.905 ± 0.072 | 0.913 ± 0.049 | 1.07 ± 0.068 | 0.817 ± 0.14 | 0.885 ± 0.19 | 0.702 (active) |
| S=C(NCCN1CCCCC1)NCc1ccccc1 | 0.962 ± 0.14 | 1 ± 0.055 | 0.99 ± 0.12 | 1.01 ± 0.035 | 1.33 ± 0.14 | 1.22 ± 0.12 | 1.01 (active) |
| CCN(CC)c1ccc(C=NNC(=O)c2ccncc2)c(O)c1 | 2.56 ± 0.2 | 1.66 ± 0.13 | 5.41 ± 0.24 | 0.888 ± 0.12 | 1.29 ± 0.084 | 1.35 ± 0.14 | 0.695 (inactive) |
| CCCCCCCC(O)CC(CC1CCCCC1)C(=O)NN (configuration not stated) | 0.721 ± 0.056 | 0.912 ± 0.074 | 0.977 ± 0.093 | 0.88 ± 0.062 | 1.19 ± 0.22 | 1.28 ± 0.28 | 1.02 (active) |
| Cn1ncc(Cl)c1-c1cc(C(=O)N[C@H](CN)Cc2cccc(F)c2)sc1Cl | 0.833 ± 0.2 | 1.54 ± 0.11 | 1.64 ± 0.17 | 0.69 ± 0.026 | 1.55 ± 0.21 | 1.79 ± 0.33 | 0.647 (inactive) |
| CC1=C(C(=O)OC(C)C)C(c2cccc([N+](=O)[O-])c2)C(C(=O)OC2CN(C(c3ccccc3)c3ccccc3)C2)=C(N)N1 (configuration not stated) | 1.58 ± 0.068 | 1.82 ± 0.15 | 2.56 ± 0.17 | 0.36 ± 0.021 | 1.66 ± 0.24 | 2.12 ± 0.44 | 0.902 (active) |
| CC(C)NCC(O)COc1ccc(CCOCC2CC2)cc1 (configuration not stated) | 0.927 ± 0.09 | 1.02 ± 0.1 | 1.06 ± 0.04 | 0.907 ± 0.073 | 0.897 ± 0.029 | 0.764 ± 0.098 | 1 (active) |
| CC(N)C12CC3CC(CC(C3)C1)C2 (configuration not stated) | 0.979 ± 0.045 | 0.933 ± 0.14 | 1.06 ± 0.058 | 1.02 ± 0.056 | 1.12 ± 0.2 | 1.24 ± 0.37 | 1.01 (active) |
| COc1ccc(NC(=O)CCn2nc(C)nc2C)cc1 | 1.04 ± 0.099 | 1.07 ± 0.085 | 0.963 ± 0.12 | 0.961 ± 0.049 | 1.09 ± 0.068 | 1.01 ± 0.12 | 1 (active) |
| CNC(=O)C(=O)Nc1cc(Cl)ccc1C | 1.07 ± 0.18 | 1 ± 0.078 | 0.912 ± 0.08 | 1.01 ± 0.042 | 1.25 ± 0.15 | 1.3 ± 0.19 | 1 (active) |
| Clc1ccc(Nc2nnc(Cc3ccncc3)c3ccccc23)cc1 [Prestw-1358] | 0.987 ± 0.056 | 1.07 ± 0.069 | 0.85 ± 0.07 | 0.785 ± 0.028 | 1.08 ± 0.069 | 1.1 ± 0.11 | 0.997 (active) |
| O=C(NCC1(c2ccc(F)cc2)CCOCC1)c1cnc2ccccc2n1 | 1.01 ± 0.05 | 1.1 ± 0.094 | 1.02 ± 0.12 | 1.08 ± 0.06 | 1.2 ± 0.093 | 1.42 ± 0.12 | 1.01 (active) |
| CS(=O)(=O)N(CC(=O)NC1CC1)c1cccc2ccccc12 | 1.04 ± 0.095 | 1.01 ± 0.12 | 0.901 ± 0.056 | 1 ± 0.039 | 1.59 ± 0.35 | 1.16 ± 0.17 | 1.01 (active) |
| CCNC(=O)c1ccc(CN2CCc3ccccc3C2)cc1 | 1.12 ± 0.09 | 1.13 ± 0.074 | 0.958 ± 0.059 | 0.905 ± 0.039 | 1.37 ± 0.29 | 1.04 ± 0.075 | 1.01 (active) |
| Cc1ccc(C(=O)N2N=C(c3ccc(Cl)cc3)CC2(O)C(F)(F)F)o1 (configuration not stated) | 0.721 ± 0.06 | 0.82 ± 0.054 | 0.974 ± 0.097 | 0.975 ± 0.06 | 1.33 ± 0.077 | 1.42 ± 0.16 | 1 (active) |
| CC(C)(C)c1ccc(C2=NC(=Cc3cccc4ccccc34)C(=O)O2)cc1 | 0.986 ± 0.078 | 1.05 ± 0.082 | 0.97 ± 0.034 | 0.857 ± 0.11 | 1.1 ± 0.11 | 1 ± 0.19 | 1 (active) |

| Compound | NF-kB reporter [1, 4] | NF-kB reporter ([1]; agonist: LPS 0.1 ug/mL) | NF-kB reporter ([1]; agonist: MPLA […]) | IRF reporter ([2]; agonist: 3'3'-cGAMP 10 ug/mL) | IRF reporter ([2]; agonist: LPS 0.1 ug/mL) | IRF reporter ([2]; agonist: MPLA […]) | viability score [3] |
| --- | --- | --- | --- | --- | --- | --- | --- |
| CN1CCN(CCCN2c3ccccc3Sc3ccc(Cl)cc32)CC1.O=C(O)/C=C\C(=O)O.O=C(O)/C=C\C(=O)O | 1.01 ± 0.049 | 1.14 ± 0.098 | 2.15 ± 0.15 | 0.14 ± 0.012 | 0.479 ± 0.12 | 0.435 ± 0.13 | 0.86 (active) |
| CCCOc1ccc(C=CC(=O)Nc2ccc(S(=O)(=O)Nc3ncccn3)cc2)cc1OC | 0.938 ± 0.077 | 1.03 ± 0.06 | 0.963 ± 0.092 | 0.982 ± 0.035 | 1.27 ± 0.18 | 1.11 ± 0.23 | 1.01 (active) |
| NC(C(=O)O)c1ccccc1F (configuration not stated) | 0.928 ± 0.11 | 0.966 ± 0.11 | 0.994 ± 0.039 | 0.939 ± 0.056 | 0.969 ± 0.053 | 0.81 ± 0.082 | 1 (active) |
| Ic1cccc(Cn2nnc(-c3ccccc3)n2)c1 | 0.76 ± 0.06 | 0.98 ± 0.048 | 1.38 ± 0.15 | 0.872 ± 0.04 | 1.28 ± 0.12 | 1.51 ± 0.18 | 1.01 (active) |
| Cc1ncc(CC(=O)N2CCC(c3ccccc3Cl)S(=O)(=O)CC2)s1 (configuration not stated) | 0.884 ± 0.07 | 0.974 ± 0.12 | 0.972 ± 0.032 | 1.11 ± 0.092 | 0.981 ± 0.076 | 0.944 ± 0.24 | 1 (active) |
| CS(=O)(=O)N(CC(=O)NCCSCc1cccc(Cl)c1)c1cccc(Cl)c1 | 0.978 ± 0.16 | 0.986 ± 0.079 | 1.1 ± 0.15 | 1.02 ± 0.033 | 1.08 ± 0.11 | 1.24 ± 0.42 | 1 (active) |
| O=C(NC(=S)Nc1ccccc1C(F)(F)F)c1cccc(I)c1 | 0.927 ± 0.088 | 0.989 ± 0.076 | 0.9 ± 0.066 | 0.989 ± 0.025 | 1.24 ± 0.13 | 1.09 ± 0.14 | 1.01 (active) |
| CN(C)S(=O)(=O)N1CCC(CNC(=O)NC2CCCC2)CC1 | 0.963 ± 0.098 | 1.09 ± 0.098 | 0.818 ± 0.11 | 0.958 ± 0.1 | 1.04 ± 0.062 | 0.874 ± 0.31 | 1 (active) |
| NC12CC3CC(CC(C3)C1)C2 | 1.19 ± 0.31 | 1.09 ± 0.066 | 1.01 ± 0.087 | 0.874 ± 0.061 | 1.13 ± 0.15 | 1.06 ± 0.2 | 0.999 (active) |
| Cc1cccc(C(=O)N2N=C(c3ccccc3)CC2(O)C(F)(F)F)c1 (configuration not stated) | 1.29 ± 0.1 | 1.13 ± 0.062 | 1.46 ± 0.087 | 1.58 ± 0.049 | 3.2 ± 0.32 | 1.79 ± 0.12 | 0.254 (inactive) |
| COc1cc2c(cc1OC)C(=S)NC1(CCCC1)C2 | 0.886 ± 0.33 | 0.985 ± 0.12 | 0.941 ± 0.1 | 0.962 ± 0.04 | 1.04 ± 0.16 | 1.28 ± 0.23 | 0.596 (inactive) |
| O=c1[nH]cnc2ccccc12 | 0.416 ± 0.14 | 0.159 ± 0.013 | 0.215 ± 0.019 | 0.133 ± 0.013 | 0.378 ± 0.098 | 0.0913 ± 0.014 | 0.561 (inactive) |
| COc1cc(C(=O)NCCCCc2ccccc2)cc(OC)c1OC | 1.09 ± 0.095 | 1.04 ± 0.068 | 0.994 ± 0.034 | 0.906 ± 0.14 | 0.993 ± 0.068 | 0.983 ± 0.14 | 0.995 (active) |
| Clc1ccc(-c2nc(-c3ccc(I)cc3)[nH]c2-c2ccc(Cl)cc2)cc1 | 0.641 ± 0.049 | 0.91 ± 0.1 | 0.985 ± 0.1 | 0.929 ± 0.082 | 1.19 ± 0.24 | 1.27 ± 0.3 | 1.02 (active) |
| CCCCN(Cc1ccccc1)C(=O)C1CCN(Cc2c(F)cccc2Cl)CC1 | 0.378 ± 0.034 | 1.09 ± 0.09 | 0.757 ± 0.056 | 1.01 ± 0.029 | 1.69 ± 0.27 | 1.36 ± 0.25 | 0.617 (inactive) |
| Clc1ccc(Nc2nc(Nc3ccc(Cl)cc3)nc(N3CCOCC3)n2)cc1 | 0.794 ± 0.072 | 0.902 ± 0.068 | 1.1 ± 0.15 | 0.805 ± 0.12 | 1.26 ± 0.23 | 1.37 ± 0.45 | 1.03 (active) |
| C=CCn1c(SCC(=O)NCCN2CCOCC2)nc2sc3c(c2c1=O)CCC3 | 0.99 ± 0.079 | 1.05 ± 0.069 | 0.852 ± 0.068 | 1.02 ± 0.081 | 1.48 ± 0.11 | 0.984 ± 0.083 | 1.01 (active) |
| COc1ccc(C=Nc2ccc(OC(C)=O)cc2)cc1 | 0.738 ± 0.16 | 1.11 ± 0.16 | 1.03 ± 0.11 | 0.588 ± 0.029 | 1.34 ± 0.13 | 1.23 ± 0.15 | 1 (active) |
